This passage reports Potency and outcome results from PubChem BioAssay (Tox21).

The nature of test [1]: qHTS assay to identify small molecule agonists of the vitamin D receptor (VDR) signaling pathway - cell viability counter screen (AID 743224). Also: nearly all actives have a fitted effect of over 50% in size. The method in brief: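 Plated VDR-bla cells (4 h, 37C) received compound, incubated 16 h, then LiveBLAzer substrate 2 h RT; CellTiter-Glo added afterwards, luminescence read at 30 min.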
A general note: In qHTS, concentration-response curves come from the screen itself.

Test [2] in a line: qHTS assay to identify small molecule antagonists of the vitamin D receptor (VDR) signaling pathway - cell viability counter screen (AID 743225). Also: nearly all actives have a fitted effect of over 50% in size. The method in brief:
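Parallel cytotoxicity test: VDR-UAS-bla HEK 293T, 3 nM (final) 1-alpha,25-dihydroxyvitamin D3 with test compound, 16 h, 37C. Endpoint is CellTiter-Glo luminescence in the same wells.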

Test [3] can be described thus: qHTS assay to identify small molecule agonists of the NFkB signaling pathway - cell viability counter screen (AID 1159515; calls by dose curve; also: nearly all actives have a fitted effect of over 55% in size). The method in brief: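 Using the same wells as the NFkB reporter read, ME-180 NFkB-bla cells given compounds for 5 hr were assessed for viability via CellTiter-Glo, with luminescence taken after a 30 min room-temperature incubation.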
Test [4] is described as follows: qHTS assay to identify small molecule agonists of the endoplasmic reticulum stress response signaling pathway - cell viability counter screen (AID 1159517; calls by dose curve;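 also: HeLa cells carrying an ER stress response element beta-lactamase reporter; nearly all actives have a fitted effect of over 50% in size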). In outline: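 CellTiter-Glo was added to wells already read for beta-lactamase FRET, and luminescence was recorded 30 min later. Cells: ESRE-bla HeLa, 1,500 per well, compound exposure 5 hr at 37 C.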
A short description of test [5]: qHTS assay to identify small molecule antagonists of the retinoid-related orphan receptor gamma (ROR-gamma) signaling pathway - cell viability counter screen (AID 1159520). Also: nearly all actives have a fitted effect of over 50% in size. In outline:
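Tet-on ROR gamma CHO cells (1,000/well) were plated 4 hr, given compounds in DMSO for 2 hr at 37 C, then induced with 1 uM final doxycycline for 16 hr. Viability was read as ATP by CellTiter-Glo luminescence after 30 min.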

Test [6] addresses Nuclear receptor ROR-gamma (Homo sapiens) (UniProt P51449). Description: qHTS assay to identify small molecule antagonists of the retinoid-related orphan receptor gamma (ROR-gamma) signaling pathway (AID 1159521). The method in brief:
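Decreased RORE-driven luciferase luminescence indicates antagonism. Tet-on RORγ CHO cells received compound, then 1 uM final doxycycline 2 h later; signal read after 16 h incubation.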

A short description of test [7]: qHTS assay to identify small molecule agonists of the AP-1 signaling pathway - cell viability counter screen (AID 1159525; calls by dose curve; also: nearly all actives have a fitted effect of over 55% in size). The method in brief:
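ME-180 AP-1-bla, 2500 cells/well, Opti-MEM + 0.5% dialyzed FBS; overnight 37 °C; cpd 15-pt titration, 5 h 37 °C; CellTiter-Glo 30 min RT; luminescence read; normalised to TOAB and DMSO controls.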

Test [8] in a line: qHTS assay to identify small molecule agonists of the AP-1 signaling pathway (AID 1159526; calls by dose curve; also: potency is read from the fitted curve at half-maximal effect).
The nature of test [9]: qHTS assay to identify small molecule agonists of the RXR signaling pathway - cell viability counter screen (AID 1159529). In outline: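 In this parallel viability measure, GeneBLAzer RXR-alpha HEK 293T cells (2% charcoal-stripped FBS) were given a 5 hr preincubation, treated with compounds 16 hr at 37 C, and read by CellTiter-Glo luminescence.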
A short description of test [10]: qHTS assay to identify small molecule antagonists of the retinoid acid receptor (RAR) signaling pathway - cell viability counter screen (AID 1159551). Also: nearly all actives have a fitted effect of over 35% in size. The method in brief: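 Retinol-stimulated (1 uM final) C3RL4 cells, compound 6 h, 37 C; readout CellTiter-Glo luminescence (ATP) after 30 min RT incubation.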
Test [11] can be described thus: qHTS assay to identify small molecule antagonists of the retinoic acid receptor (RAR) signaling pathway (AID 1159552; also: nearly all actives have a fitted effect of over 50% in size). The method in brief:
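C3RL4 RARE-luc cells, overnight plating; retinol 1 uM final added right after compound; 6 hr 37 C; luciferase read at 30 min RT.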

Test [12] is described as follows: qHTS assay to identify small molecule agonists of the retinoic acid receptor (RAR) signaling pathway (AID 1159553). To be noted: C3RL4 RARE luciferase reporter, agonist, 6 h; activation: at 73.3 µM (top of the series) unless noted. In outline: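 Reporter readout comes from luciferase under RARE control in C3RL4 cells; compound exposure lasts 6 hr at 37 C in 5% CO2, and luminescence is recorded following a 30 min room-temperature incubation with reagent.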

The target in test [13] is Retinoic acid receptor RXR-alpha (Homo sapiens) (UniProt P19793). Description: qHTS assay to identify small molecule agonists of the RXR signaling pathway (AID 1159527; calls by dose curve; also: nearly all actives have a fitted effect of over 35% in size; also: potency is read from the fitted curve at half-maximal effect). The method in brief:
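16 hr incubation of compound-treated RXR-alpha-UAS-bla HEK 293T cells (2% charcoal-stripped FBS, 37 C) preceded a 2 hr room-temperature LiveBLAzer FRET substrate step and blue/green fluorescence measurement.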

A short description of test [14]: qHTS assay to identify small molecule antagonists of the estrogen related receptor (ERR) signaling pathway - cell viability counter screen (AID 1224818).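 Also: viability measured after 17.5 h of compound exposure.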 In outline: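 After a 6 h pre-incubation, ERR cells were dosed by pin tool with compounds, positive/negative controls or DMSO alone. Following 17.5 h at 37 C and 30 min with CellTiter-Fluor, fluorescence was recorded.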

Test [15] in a line: qHTS assay to identify small molecule antagonists of the estrogen related receptor (ERR) signaling pathway (AID 1224819). The method in brief:
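Luminescence readout (One-Glo, 30 min, RT) of ERR cell line after 18 h compound exposure at 37 C; cells seeded 2,000/well, pre-incubated 6 h, compounds pinned from DMSO stocks.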

Test [16] in a line: qHTS assay to identify small molecule agonists of the estrogen related receptor (ERR) signaling pathway (AID 1224820). In outline: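 Cells: ERR line from NTP, 2,000/well. Pre-incubation 6 h, 37 C/5% CO2. Compound (DMSO) pin transfer, 18 h 37 C. One-Glo, 30 min RT, luminescence.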
For test [17], the system named is estrogen-related receptor alpha (ERRalpha) with PGC-1alpha coactivator, human. Description: qHTS assay to identify small molecule antagonists of the estrogen related receptor signaling pathway with the pleiotropic PPARgamma coactivator (PGC) (AID 1224821; calls by dose curve). In outline: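 Luminescent read-out (One-Glo, 30 min at room temperature) following 18 h treatment of PGC/ERR cells at 37 C with compounds delivered in DMSO. Cells had settled 6 h at 37 C/5% CO2 before dosing.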

Test [18] is described as follows: qHTS assay to identify small molecule antagonists of the estrogen related receptor signaling pathway with the pleiotropic PPARgamma coactivator (PGC) cell viability counter screen (AID 1224822;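 also: viability read after 17.5 h compound exposure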). The method in brief:
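PGC/ERR cells were plated at 2,000 per well and allowed 6 h to settle before compound addition. Following 17.5 h at 37 C, CellTiter-Fluor reagent was added and fluorescence was read 30 min later.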

Test [19] in a line: qHTS assay to identify small molecule agonists of the estrogen related receptor signaling pathway with the pleiotropic PPARgamma coactivator (PGC) (AID 1224823). In outline:
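Steps: plate PGC/ERR cells at 2,000 cells/well; incubate 6 h, 37 C/5% CO2; pin-transfer compounds (DMSO); incubate 18 h, 37 C; add One-Glo; 30 min RT; read luminescence.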

Inconclusive results are not listed. Active and inactive are the calls of the source. Unless noted, calls follow the shape of the dose curve; as a rule, active = well fitted curve in the direction sought with a large enough effect in the repeat runs; inconclusive = weak or mixed curves; inactive = no such curve, though single readings can be large; an effect the other way counts as inactive or inconclusive.

Chain of Retinoic acid receptor RXR-alpha (Homo sapiens) (P19793 whole entry, looked up): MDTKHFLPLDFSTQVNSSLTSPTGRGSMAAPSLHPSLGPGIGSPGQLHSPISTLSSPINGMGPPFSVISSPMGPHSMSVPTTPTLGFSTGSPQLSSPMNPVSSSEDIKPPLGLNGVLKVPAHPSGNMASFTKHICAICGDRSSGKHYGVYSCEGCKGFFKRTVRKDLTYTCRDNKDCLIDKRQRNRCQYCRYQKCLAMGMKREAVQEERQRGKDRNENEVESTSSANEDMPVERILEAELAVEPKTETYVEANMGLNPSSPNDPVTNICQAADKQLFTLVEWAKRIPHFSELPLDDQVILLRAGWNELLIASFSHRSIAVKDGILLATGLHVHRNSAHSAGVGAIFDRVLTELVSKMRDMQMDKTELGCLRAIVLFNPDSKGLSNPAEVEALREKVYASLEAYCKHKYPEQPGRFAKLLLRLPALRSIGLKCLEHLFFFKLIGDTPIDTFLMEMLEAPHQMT

As to `COc1ccc2c(c1)c(CC(=O)OC/C=C(\C)CC/C=C(\C)CCC=C(C)C)c(C)n2C(=O)c1ccc(Cl)cc1`, the Potency entry in test [1], in test [2], in test [3], in [4], in test [5] and in test [6] was “inactive” in each case. For the same compound, the Potency result in test [7], in test [8], in test [9], in test [10], in test [11] and in [12] was “inactive” in each case.
Take `C=C(C)c1cccc(C(=C)C)c1`: the Potency entry in [1], in test [2], in [3], in test [4], in test [5] and in test [6] was “inactive” throughout. Further, the Potency result in test [7], in [8], in test [13], in test [9], in [10] and in [11] was “inactive” in each case. The Potency entry in test [12] was “inactive”.
For `CCCCCCCCCCCC(=O)OCC(C)OC(=O)CCCCC(=O)O` (stereo not drawn), the Potency result in [2], in [3], in test [4], in test [5], in [6] and in test [7] was “inactive” throughout. The Potency result in test [8], in test [13], in test [10], in test [11] and in [12] was “inactive” each time.
On to `CNc1ccc([N+](=O)[O-])cc1`, for which the Potency entry in test [1], in [2], in [3], in [4], in test [5] and in test [6] was “inactive” each time. The Potency entry in test [7], in [8], in [13], in [10] and in test [11] was “inactive” in each case.
In the case of `Cc1cc(C(C)(C)C)cc(C)c1CC1=NCCN1`, the Potency result in [1], in test [2], in test [3], in test [4], in test [5] and in test [6] was “inactive” in each case. Moreover, the Potency result in test [7], in [8], in test [10], in test [11], in test [12] and in test [15] was “inactive” in each case. In addition, the Potency result in [17] and in [18] was “inactive” throughout. For the same compound, the outcome in test [14], in test [16] and in test [19] was inactive.
As to `O=S(=O)(O)c1ccccc1/C=C/c1ccc(-c2ccc(/C=C/c3ccccc3S(=O)(=O)O)cc2)cc1`, the Potency entry in [1], in test [2], in test [3], in test [4], in test [5] and in test [6] was “inactive” each time. The Potency result in test [7], in test [10], in [11] and in test [12] was “inactive” in each case. The Potency in [8] was 31.3 µM (active); in test [13], 35.2 µM (active).
Regarding `O=C(O)c1cc(-c2ccc(F)cc2F)ccc1O`, the Potency entry in test [1], in test [3], in test [4], in test [5], in test [6] and in test [7] was “inactive” in each case. Moreover, the Potency entry in test [8], in [9] and in test [10] was “inactive” in each case.
`CC(C)(c1cc(Br)c(OCC(Br)CBr)c(Br)c1)c1cc(Br)c(OCC(Br)CBr)c(Br)c1` (stereo not drawn): the Potency entry in test [1], in test [2], in test [3], in [4], in [5] and in test [6] was “inactive” throughout. The Potency result in [7], in test [8], in test [13], in test [9], in test [10] and in [11] was “inactive” throughout. In addition, in test [12], the Potency entry was “inactive”.
